# An excerpt weighted towards active compounds, which were near 3.1% of everything screened.
# HIF-2a inh: inhibitors of HIF-2a. 786-0 RCC cells HIF-2a reporter, luciferase luminescence, overnight. AID 624352. actives 0.72% (n = 360,000). inhibition, % at 18.8 µM;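 active = inhibition of the luminescence signal of 40% or more relative to plate controls, in a single-dose primary screen at 18.75 µM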
# CF NFkB inh: blocks PAF-induced NF-kB reporter in cystic fibrosis cells. KKLEB NF-kB-GFP reporter, GFP fluorescence overnight. inhibition, % at 5 µM. actives 0.86% (n = 360,000);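 active = at least 50% inhibition at 5 µM, scaled per plate between neutral and stimulator controls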;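 note: PAF is a Pseudomonas aeruginosa culture filtrate used as stimulus; plate controls were PAF-stimulated DMSO wells for no effect and unstimulated DMSO wells for full effect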
# TRAIL sens C8: sensitizes caspase-8 expressing cells to TRAIL; NB7+C8 cells + TRAIL, ATPlite viability luminescence; inhibition (viability loss, TRAIL sensitization), % at 10 µM; actives 1% (n = 360,000); AID 624354;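 active = compounds causing at least 50% loss of cell viability in the single-dose screen, relative to plate controls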
# KKLEB tox: reduces viability of KKLEB cystic fibrosis airway cells. KKLEB CF airway cells viability, ATPlite luminescence, overnight; hits give low values; cells stimulated with P. aeruginosa culture filtrate. activity change (cytotoxicity), % at 5 µM. actives 0.36% (n = 360,000). AID 602141;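 active = corrected activity change at or below -50% at 5 µM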
# Peg3 promoter: reduces Peg3 promoter-driven luciferase expression in HeLa | HeLa PEG-Prom luciferase reporter, luminescence, overnight | inhibition, % at 20 µM | actives 1.7% (n = 360,000) | AID 588405;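 active = inhibition of at least 50% at 20 µM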
# PPC-1+TRAIL kill: kills PPC-1 cancer cells in the presence of TRAIL; PPC-1 cells + TRAIL, ATPLite viability luminescence; cell killing (% activity), % at 4 µM or 5 µM; actives 0.41% (n = 220,000); AID 1443;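 active = cell killing above 50% in the first pass at 4 µM, then a duplicate retest at 5 µM averaging 50% or more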;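 note: plate controls were cells with TRAIL plus DMSO for no effect and medium-only wells lacking cells for full effect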
# CF NFkB inh conf: confirmation of cystic fibrosis induced NF-kB inhibitors | shares compounds with CF NFkB inh | KKLEB CF airway cells, PAF-induced NF-kB-GFP fluorescence, overnight | inhibition, % at 5 µM | actives 64% (n = 1,300) | AID 602472; in the data active = inhibition above about 40%;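 note: stimulus PAF is a Pseudomonas aeruginosa filtrate and not platelet activating factor; plate controls were DMSO wells with stimulus for no effect and unstimulated DMSO wells for full effect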
# Mdm2-MdmX confirm: confirmation of inhibitors of human Mdm2/MdmX interaction, set 2 | shares compounds with HIF-2a inh | inhibition, % at 8 µM | actives 99% (n = 740) | SaOS-2 split-luciferase Mdm2/MdmX complementation, luminescence;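 active = mean inhibition of the luminescence signal across two replicates at or above 26 percent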
# HIF-2a inh conf: HIF-2a inhibition, single concentration confirmation; actives 56% (n = 1,800); AID 651580; 786-0 RCC cells, HIF-2a luciferase reporter luminescence, overnight; inhibition, % at 18.8 µM; shares compounds with HIF-2a inh;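 active = mean inhibition across four replicates of at least 40 percent at the single tested concentration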
# HIF-1a counter: counter-screen for HIF-2a inhibitors: HIF-1a inhibition in MiaPaCa-2 cells | shares compounds with HIF-2a inh | inhibition, % at 18.8 µM | MiaPaCa-2 HIF-1a luciferase reporter, desferoxamine, overnight | actives 72% (n = 1,800) | AID 651589;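 active = mean inhibition of the reporter signal across four replicates at the single tested dose of 50% or more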
# An asterisk follows results filed as active; . = no result given.
SMILES,HIF-2a inh,CF NFkB inh,TRAIL sens C8,KKLEB tox,Peg3 promoter,PPC-1+TRAIL kill,CF NFkB inh conf,HIF-2a inh conf,HIF-1a counter,others
O=C(c1ccccc1)N1CCN(C(=O)N2CCOCC2)CC1,3,8,11,-7,4,-11,.,.,.,
Cn1ncc2c(O/N=C(\N)c3ccc(C(C)(C)C)cc3)ncnc21,93*,58*,92*,-44,112*,19,88*,98*,-198,Mdm2-MdmX confirm=103*
Cc1ccc(NC(=O)CSC(C)C(=O)OCc2cc(=O)oc3cc(O)ccc23)cc1 (configuration not stated),2,4,-6,1,0,.,.,.,.,
CC1=CC(C)(C)Nc2ccc(OC(=O)CN3C(=O)c4ccccc4C3=O)cc21,88*,51*,19,1,102*,21,-71,88*,96*,
CCN(C(=O)COC(=O)c1ccc(-n2c(C)ccc2C)cc1)c1c(N)n(Cc2ccccc2)c(=O)[nH]c1=O,1,-8,15,-8,-3,.,.,.,.,
CCc1ccccc1NC(=O)CN(C)C(=O)Cn1ncc(Cl)c(Cl)c1=O,98*,52*,-6,-2,107*,12,56*,37,106*,
COc1cc(C(=O)O/N=C(\N)c2ccccn2)cc(OC)c1OC,-40,-25,-15,6,-25,-1,.,.,.,
O=C(COC(=O)c1ccccc1C(=O)c1ccc(Cl)c([N+](=O)[O-])c1)NC1CCCCCC1,93*,86*,94*,-27,104*,16,106*,-1,106*,Mdm2-MdmX confirm=103*
COc1ccc(/C=C/C(O)=C2/C(=O)NC3(C)CC2c2ccccc2O3)c(OC)c1OC (configuration not stated),36,14,-15,0,34,24,.,.,.,
Cc1ccc(C)c(SCC(=O)NCC(c2ccco2)N2CCCCC2)c1 (configuration not stated),6,-8,6,-7,11,.,.,.,.,
BrC(=C\c1ccccc1)/C=N/n1cnnc1,61*,58*,-7,-10,111*,4,-77,23,97*,
O=C(c1nnsc1S(=O)c1ccc(Cl)cc1)N1CCOCC1 (configuration not stated),28,84*,4,-6,101*,16,105*,.,.,Mdm2-MdmX confirm=102*
N#C/C(=C\c1cccc(NC(=O)c2ccccc2Cl)c1)C(=O)NCCc1ccccc1,80*,82*,25,-31,12,-1,9,45*,93*,
O=C(Cn1ncc(Cl)c(Cl)c1=O)c1ccc2c(c1)OCCO2,81*,79*,89*,-38,90*,.,-2,40,103*,Mdm2-MdmX confirm=103*
Cc1csc(=O)n1CCC(=O)OCC(=O)NNC(=O)c1ccccc1,0,3,1,2,1,.,.,.,.,
C=C1C(=O)OC2CC1C(O)CC(C)=CCCC(C)=CC(O)CC2C (configuration not stated),94*,81*,17,-40,98*,.,97*,98*,107*,
CC1CCC/C=C/C(=O)c2c(O)cc(O)cc2CC(=O)O1 (configuration not stated),91*,82*,23,-5,106*,0,36,80*,102*,Mdm2-MdmX confirm=103*
Cc1nc(Nc2cc(F)ccc2C)c2nnn(Cc3ccccc3)c2n1,13,-7,-1,-7,25,.,.,.,.,
COc1cc(-c2nc(-c3ccc(NC(=O)c4ccc5c(c4)OCO5)cc3)no2)cc(OC)c1OC,-138,58*,59*,-49,-77,16,42*,.,.,Mdm2-MdmX confirm=88*
O=C1CCC(C(=O)OCC(=O)c2ccccc2)N1 (configuration not stated),9,7,-1,-6,-8,-22,.,.,.,
COCCN(C(=O)Cc1cccs1)C(C(=O)NCc1ccc(OC)cc1)c1ccc(C)cc1 (configuration not stated),10,1,9,19,10,17,.,.,.,
CCCCN(C(=O)c1ccncc1)c1c(N)n(CCC)c(=O)[nH]c1=O,15,14,0,-7,10,.,.,.,.,
C=CCOC(=O)COc1ccc2c3c(c(=O)oc2c1)CCCC3,23,8,-9,-8,-1,.,.,.,.,
Cc1nnnn1/C(=C\c1ccccc1)C(=O)OCC(=O)Nc1cccc(S(=O)(=O)N(C)C)c1,42*,63*,7,-16,106*,.,-51,79*,22,
CCCS(=O)(=O)NC(=O)C1(C)CCN(C(=O)COc2ccccc2)C1 (configuration not stated),6,-40,-16,22,2,.,.,.,.,
SMILES,HIF-2a inh,CF NFkB inh,TRAIL sens C8,KKLEB tox,Peg3 promoter,PPC-1+TRAIL kill,CF NFkB inh conf,HIF-2a inh conf,HIF-1a counter,others
CN(C)CCCN(C(=O)CCS(=O)(=O)c1ccccc1)c1nc2cc3c(cc2s1)OCO3,62*,96*,35,-11,107*,.,104*,38,102*,
COC(=O)[C@@]1(Cc2ccccc2)[C@H]2C(=O)N(Cc3ccccc3)C(=O)[C@H]2[C@H]2CN=C(SCc3ccc(Cl)cc3)N21,17,9,4,-9,0,.,.,.,.,Mdm2-MdmX confirm=103*
CN(C)c1cccc(C(=O)NCCCSc2ccccc2)c1,-168,-23,11,-10,-148,.,.,.,.,
Cc1nc2c(-c3ccccc3)c(C)nn2c(SCC(N)=O)c1Cc1ccccc1,29,-12,14,-5,27,2,.,.,.,
O=C(CSc1ccccn1)Nc1nonc1[N+](=O)[O-],47*,88*,54*,-15,104*,.,1,23,-34,
C=C1C(=O)OC2CC1C(OC(C)=O)CC(C)=CCCC(C)=CCCC2(C)O (configuration not stated),92*,94*,15,-44,99*,.,32,92*,104*,
C=CCN1c2ccccc2[C@]23C[C@@H](C(=O)OC)N(C(=O)c4ccc(Br)cc4)C2=NC(C(=O)OC)=C(C(=O)OC)[C@H]13,-12,71*,48,-30,74*,15,58*,.,.,Mdm2-MdmX confirm=96*
O=C(c1ccc(S(=O)(=O)c2cccc(Cl)c2)c([N+](=O)[O-])c1)N1CCN(Cc2ccccc2)CC1,28,78*,33,-39,33,41,-95,.,.,Mdm2-MdmX confirm=101*
COc1cc(CCC(=O)NCc2ccc(F)cc2)cc(OC)c1OC,-1,1,4,-6,-15,.,.,.,.,
C=C1C(=O)C2=CC1CCC(=O)C1(C)CCC(OC(C)=O)C(C)(C)C1CC2O (configuration not stated),86*,83*,10,9,99*,.,83*,95*,105*,
O=S(=O)(/C(=C\c1ccc(C(F)(F)F)cc1)c1nc2ccccc2[nH]1)c1ccccc1,84*,86*,85*,-68*,105*,.,.,98*,107*,
CCc1ccc(N=C2NC(=O)/C(=C/c3cc(OC)c(O)c(OC)c3)S2)cc1,16,-2,0,2,24,.,.,.,.,

# From PubChem BioAssay
